# Measurements as given in PubChem BioAssay.
# Where “and” joins values, the source holds several entries; their conditions need not be identical. Identical values can stand only once. For some of these results: Potency and affinity values are given separately. Calls of active or inactive are those of the source. Cut-off read from the data, not from the text of the source, unless noted: active = parasite load remaining mostly below about 12% (no sharp cut-off); inactive = mostly above about 10%.
# How the values were obtained:
# [1] = blockers of polyQ-driven CASP3 activation – cell-based (AID 1583); conditions: polyglutamine-induced caspase-3 activation, cell assay; stronger effect = higher value;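 tested at 10 µM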
# [2] = yeast 75Q aggregation reduction – 75Q-TubU reporter (AID 1593); conditions: Yeast 75Q polyglutamine aggregation reporter
# [3] = restoration of touch response, mutant HTT neurons – whole organism, C. elegans mechanosensory neurons, N-terminal huntingtin (AID 1599); conditions: C. elegans polyQ-huntingtin mechanosensory neurons, stronger effect = higher value
# [4] = blockers of cytochrome c efflux from mitochondria – biochemical, purified mitochondria (AID 1603); conditions: stronger effect = lower value;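 note: mouse liver mitochondria challenged with calcium chloride; signal normalized to the plate average as 100%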
# [5] = polyglutamine aggregate formation blockers (AID 1604); conditions: polyglutamine-induced protein aggregation inhibition assay; stronger effect = higher value; tested at 2.5 µM
# [6] = glutamate transport activators, MN-1 cells, MN-1 cell line (AID 1612); conditions: MN-1 motor neuron cells, stronger effect = higher value;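 note: tested at 1 µM final; 0% = mean of DMSO vehicle wells on each plate; positive means more glutamate uptake than control and negative means less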
# [7] = GFP-Q80 aggregate reduction, neuronal-like cells, cell-based, NGF-treated PC12, GFPQ80 (AID 1614); conditions: PC12 NGF-treated GFP-polyQ80 inclusion reduction;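 note: lower means fewer inclusions and 0 means no inclusions at all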
# [8] = 75Q-TubH aggregate inhibition, S. cerevisiae, yeast (AID 1616); conditions: S. cerevisiae 75Q-TubH polyglutamine aggregation suppression; stronger effect = higher value
# [9] = biological target: 6-phosphogluconate dehydrogenase, decarboxylating (Homo sapiens) (UniProt P52209); assay: inhibition of human phosphogluconate dehydrogenase – biochemical, recombinant enzyme, NADPH absorbance, primary screen (AID 1159550;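 active = at least 20% inhibition of 6-phosphogluconate dehydrogenase activity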); conditions: recombinant 6PGD, NADPH absorbance 341 nm; at 10 µM; stronger effect = higher value
# Sequence of 6-phosphogluconate dehydrogenase, decarboxylating (Homo sapiens) (P52209 whole entry, looked up): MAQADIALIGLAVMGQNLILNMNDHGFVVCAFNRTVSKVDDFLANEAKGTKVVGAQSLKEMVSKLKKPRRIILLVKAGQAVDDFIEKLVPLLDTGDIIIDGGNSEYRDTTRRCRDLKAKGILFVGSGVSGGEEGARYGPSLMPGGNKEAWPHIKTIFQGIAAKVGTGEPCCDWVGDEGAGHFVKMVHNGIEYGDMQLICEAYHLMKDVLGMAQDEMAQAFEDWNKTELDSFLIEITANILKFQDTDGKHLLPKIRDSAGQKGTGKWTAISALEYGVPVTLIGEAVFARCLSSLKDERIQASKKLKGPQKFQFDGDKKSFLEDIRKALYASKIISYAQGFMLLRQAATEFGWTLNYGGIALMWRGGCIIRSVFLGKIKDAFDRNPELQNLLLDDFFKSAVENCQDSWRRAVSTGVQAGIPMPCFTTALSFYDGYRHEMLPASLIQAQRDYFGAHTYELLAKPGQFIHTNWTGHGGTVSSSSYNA
# [10] = EMT-state selective cytotoxicity in co-culture – imaging, PC-3E GFP, TEM4-18 mCherry, primary screen (AID 1345086;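 active = compounds killing one labelled cell type while sparing the other, by normalised counts and ratio limits, not self-fluorescent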;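 for all read-outs here: cells exposed to compound for 72 h before imaging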;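 for red/green cell ratio (normalised): normalised mesenchymal count divided by normalised epithelial count so high means epithelial killing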); conditions: PC-3E GFP / TEM4-18 mCherry co-culture, imaging cell counts, at 1 µM; for red/green cell ratio (normalised): actives lie on both sides, counts scaled to control wells, 1 = unselective
# [11] = viability loss with induced miR-34 in A549 – imaging, A549 dox-inducible miR-34, nuclei and caspase counts, primary screen (AID 1347080;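 active = compounds whose cell count with miR-34 switched on is under 0.7 times the count with it off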); conditions: A549 miR-34 inducible, Hoechst nuclei count, 48 h
# [12] = blockers of cellular phospholipid synthesis – cell-based, LOPAC library, screen 4, primary screen (AID 1347384; call rule not given here); conditions: animal cells, phospholipid biosynthesis inhibition screen; at 10 µM
# [13] = biological target: Mitogen-activated protein kinase 7 (Homo sapiens) (UniProt Q13164); assay: Gal4-ERK5 driven luciferase induction – cell-based, HTS, primary screen (AID 1508626;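 active = luciferase signal above three times the same-plate solvent-only control wells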;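 note: luciferase driven by Gal4-ERK5 fusion binding five Gal4 sites before minimal TATA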); conditions: HeLa Gal4-ERK5 transactivation, 18 h, at 5 µM, stronger effect = higher value
# Sequence of Mitogen-activated protein kinase 7 (Homo sapiens) (Q13164 whole entry, looked up, the tested form may be a part): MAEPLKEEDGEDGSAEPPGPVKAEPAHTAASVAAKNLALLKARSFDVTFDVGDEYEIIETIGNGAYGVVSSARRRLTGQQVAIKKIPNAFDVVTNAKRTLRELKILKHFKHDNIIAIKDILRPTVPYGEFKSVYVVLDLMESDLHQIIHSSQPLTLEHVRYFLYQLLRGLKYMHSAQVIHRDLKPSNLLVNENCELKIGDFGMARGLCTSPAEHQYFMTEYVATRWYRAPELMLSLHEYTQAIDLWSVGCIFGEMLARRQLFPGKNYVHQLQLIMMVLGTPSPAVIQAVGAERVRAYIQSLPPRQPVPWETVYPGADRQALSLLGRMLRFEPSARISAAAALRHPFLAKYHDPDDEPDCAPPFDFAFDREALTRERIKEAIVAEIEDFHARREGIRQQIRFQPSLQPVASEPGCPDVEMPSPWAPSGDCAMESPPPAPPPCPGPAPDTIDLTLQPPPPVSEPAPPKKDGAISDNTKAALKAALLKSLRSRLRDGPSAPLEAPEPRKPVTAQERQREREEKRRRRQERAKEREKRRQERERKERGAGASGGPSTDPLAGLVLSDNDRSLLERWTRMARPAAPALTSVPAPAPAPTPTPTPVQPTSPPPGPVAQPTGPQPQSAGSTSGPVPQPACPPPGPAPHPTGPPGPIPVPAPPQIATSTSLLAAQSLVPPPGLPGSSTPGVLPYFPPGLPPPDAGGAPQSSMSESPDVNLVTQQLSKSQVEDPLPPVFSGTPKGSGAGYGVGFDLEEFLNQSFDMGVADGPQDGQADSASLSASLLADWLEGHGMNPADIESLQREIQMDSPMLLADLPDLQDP
# [14] = galactose survival enhancers in mitochondrial complex I cybrids – cell-based, galactose medium, ATP luminescence, primary screen (AID 1645843;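 active = z-score of at least 1.8 in each of two replicates, scored against plate mean and spread of sample wells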;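 note: positive z means more ATP and so rescue of galactose-driven cybrid death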); conditions: complex I mutant cybrid cells, 72 h, stronger effect = higher value
# [15] = compounds altering viability of human ES cells (AID 493140; call rule not given here;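 note: cells exposed to compounds for four days before counting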); conditions: human embryonic stem cell survival screen; stronger effect = higher value
# [16] = P. berghei load reduction in hepatocytes – cell-based, HepG2, luciferase luminescence, HepG2 viability, primary screen (AID 624349);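 note: 100% = mean of DMSO negative control wells on the same plate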; conditions: P. berghei liver stage in HepG2, luciferase luminescence, concentration not given here; parasite load remaining: stronger effect = lower value; viability: measured here: HepG2 viability without parasites
# [17] = biological target: NAD(+) hydrolase SARM1 (Homo sapiens) (UniProt Q6SZW1); assay: blocking NAD cleavage by SARM1 SAM-TIR – cell lysate, NAD-Glo luminescence (AID 1508614;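 active = compound whose remaining NAD level is above about 45 nM, limit read from the data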;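 note: higher remaining NAD means stronger inhibition of SARM1 NADase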); conditions: SAM-TIR HEK293T lysate NADase, at 1 µM, stronger effect = higher value
# Sequence of NAD(+) hydrolase SARM1 (Homo sapiens) (Q6SZW1 whole entry, looked up): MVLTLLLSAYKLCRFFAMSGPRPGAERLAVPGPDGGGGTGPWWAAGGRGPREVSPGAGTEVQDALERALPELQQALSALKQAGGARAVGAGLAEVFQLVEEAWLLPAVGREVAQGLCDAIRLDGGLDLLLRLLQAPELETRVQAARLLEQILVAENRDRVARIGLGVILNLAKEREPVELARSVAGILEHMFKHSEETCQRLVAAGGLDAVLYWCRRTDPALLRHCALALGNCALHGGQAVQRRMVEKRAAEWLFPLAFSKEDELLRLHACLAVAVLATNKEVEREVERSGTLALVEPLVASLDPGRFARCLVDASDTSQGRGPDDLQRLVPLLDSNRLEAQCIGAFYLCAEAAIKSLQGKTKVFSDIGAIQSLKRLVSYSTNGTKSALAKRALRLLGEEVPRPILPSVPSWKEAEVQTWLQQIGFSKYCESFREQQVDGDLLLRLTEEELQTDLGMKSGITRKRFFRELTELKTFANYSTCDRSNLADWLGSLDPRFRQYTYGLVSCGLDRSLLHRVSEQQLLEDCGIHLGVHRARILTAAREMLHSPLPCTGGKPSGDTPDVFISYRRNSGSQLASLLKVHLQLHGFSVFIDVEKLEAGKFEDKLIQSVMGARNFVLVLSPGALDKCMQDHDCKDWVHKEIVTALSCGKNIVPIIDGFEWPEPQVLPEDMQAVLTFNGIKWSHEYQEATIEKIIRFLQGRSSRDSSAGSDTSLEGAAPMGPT
# [18] = MELAS cybrid and Rieske KO viability enhancers – cell-based, MELAS cybrids, Rieske KO mouse fibroblasts, CellTiter-Glo, primary screen (AID 1508586;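 active = mean z-score across replicates of 1.96 or higher in either the MELAS or the Rieske mutant cell line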;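 note: z relative to plate mean and SD of compound and empty wells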); conditions: low glucose
# [19] = compounds altering circadian rhythm period length – cell-based, LOPAC library, luminescence reporter (AID 2774; call rule not given here;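 note: values are relative to mean of DMSO wells on each plate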); conditions: circadian reporter cells, at 7 µM, actives lie on both sides
# [20] = measured here: epithelial PC-3E GFP cell survival
# [21] = measured here: mesenchymal TEM4-18 mCherry cell survival
# [22] = stronger effect = lower value, cell number ratio, induced over uninduced
# [23] = measured here: relative caspase fold change +Dox/-Dox
# [24] = measured here: total cells with miR-34 induction, stronger effect = lower value
# [25] = measured here: total cells without miR-34 induction
# [26] = MELAS cybrid survival, CellTiter-Glo 48 h, stronger effect = higher value
# [27] = Rieske KO mouse fibroblast survival, CellTiter-Glo 72 h
smiles,measurement,setting,value
O=c1cc(-c2ccccc2)oc2c(O)c(O)ccc12,inhibition,[1],17.3%
same,score,[2],0.23
same,rescue above control,[3],-0.88
same,cytochrome c release ratio,[4],0.65
same,inhibition of aggregation,[5],81.7%
same,glutamate uptake change,[6],0.12%
same,inclusion score,[7],1.5
same,aggregation suppression score,[8],0.00444
same,inhibition,[9],-53.2% (inactive)
same,red/green cell ratio (normalised),[10],0.99 (inactive)
same,normalised cell number,[10]; [20],0.99
same,normalised cell number,[10]; [21],0.98
same,fold change,[11]; [22],1.65 (inactive)
same,fold change,[11]; [23],0.979
same,cell count,[11]; [24],3960
same,cell count,[11]; [25],2390
same,outcome,[12],inactive
same,luciferase signal,[13],32 AU (inactive)
same,z-score,[14],-0.44 (inactive)
C=C1c2c(Cl)ccc(O)c2C(O)=C2C(=O)[C@]3(O)C(O)=C(C(N)=O)C(=O)[C@@H](N(C)C)[C@@H]3[C@@H](O)[C@H]12,inhibition,[1],-20.8%
same,score,[2],0.46
same,rescue above control,[3],1.02
same,cytochrome c release ratio,[4],0.58
same,inhibition of aggregation,[5],84.6%
same,glutamate uptake change,[6],0.44%
same,inclusion score,[7],1
same,aggregation suppression score,[8],0.198
same,survival,[15],6.83 (inactive)
same,parasite load remaining,[16],145% (inactive) and 78.4% (inactive) and 31.4% (inactive)
same,viability,[16],71.2% and 75.1% and 92.1%
same,inhibition,[9],10.5% (inactive)
same,red/green cell ratio (normalised),[10],0.85 (inactive)
same,normalised cell number,[10]; [20],0.99
same,normalised cell number,[10]; [21],0.84
same,fold change,[11]; [22],0.864 (inactive)
same,fold change,[11]; [23],1.07
same,cell count,[11]; [24],8250
same,cell count,[11]; [25],9550
same,remaining NAD,[17],10 nM (inactive)
same,luciferase signal,[13],40 AU (inactive)
CC(C)(C)NC[C@H](O)c1ccc(O)c(CO)c1,inhibition,[9],-0.348% (inactive)
same,red/green cell ratio (normalised),[10],0.77 (inactive)
same,normalised cell number,[10]; [20],1.2
same,normalised cell number,[10]; [21],0.92
same,fold change,[11]; [22],0.873 (inactive)
same,fold change,[11]; [23],1.01
same,cell count,[11]; [24],7950
same,cell count,[11]; [25],9100
same,z-score,[18]; [26],0.715 (inactive)
same,z-score,[18]; [27],-0.611
same,remaining NAD,[17],10 nM (inactive)
same,luciferase signal,[13],112 AU (inactive)
Cn1c(=O)c2[nH]c(C3CCCC3)nc2n(C)c1=O,inhibition,[1],24.6%
same,score,[2],1.3
same,rescue above control,[3],12.7
same,cytochrome c release ratio,[4],0.91
same,inhibition of aggregation,[5],-13.7%
same,glutamate uptake change,[6],10.7%
same,inclusion score,[7],1.5
same,aggregation suppression score,[8],1.14
same,period change,[19],0.02 h (inactive)
same,inhibition,[9],-7.2% (inactive)
same,red/green cell ratio (normalised),[10],0.82 (inactive)
same,normalised cell number,[10]; [20],1.23
same,normalised cell number,[10]; [21],1.01
same,fold change,[11]; [22],0.947 (inactive)
same,fold change,[11]; [23],1.51
same,cell count,[11]; [24],9200
same,cell count,[11]; [25],9710
same,outcome,[12],inactive
same,luciferase signal,[13],44 AU (inactive)
same,z-score,[14],0.92 (inactive)
Cc1[nH]ccc2c1[nH]c1cc(=O)ccc12,survival,[15],3 (inactive)
same,parasite load remaining,[16],74.5% (inactive) and 99.2% (inactive) and 81.5% (inactive)
same,viability,[16],88.4% and 65.9% and 69.9%
same,inhibition,[9],8.86% (inactive)
same,red/green cell ratio (normalised),[10],0.84 (inactive)
same,normalised cell number,[10]; [20],1
same,normalised cell number,[10]; [21],0.83
same,fold change,[11]; [22],0.837 (inactive)
same,fold change,[11]; [23],1.33
same,cell count,[11]; [24],6490
same,cell count,[11]; [25],7750
same,luciferase signal,[13],76 AU (inactive)
NCC(O)CC(=O)O (centres undefined),inhibition,[1],11.2%
same,score,[2],1.7
same,rescue above control,[3],-10.6
same,cytochrome c release ratio,[4],1.09
same,inhibition of aggregation,[5],57.7%
same,glutamate uptake change,[6],9.66%
same,inclusion score,[7],2
same,aggregation suppression score,[8],1.63
same,parasite load remaining,[16],157% (inactive)
same,viability,[16],91.4%
same,inhibition,[9],-18.3% (inactive)
same,red/green cell ratio (normalised),[10],0.75 (inactive)
same,normalised cell number,[10]; [20],1.28
same,normalised cell number,[10]; [21],0.96
same,remaining NAD,[17],10 nM (inactive)
same,luciferase signal,[13],44 AU (inactive)
CC(=O)Nc1ccc(OC(=O)c2ccccc2O)cc1,inhibition,[1],-0.86%
same,score,[2],0.55
same,rescue above control,[3],4.5
same,cytochrome c release ratio,[4],1.29
same,inhibition of aggregation,[5],92.3%
same,glutamate uptake change,[6],0.86%
same,inclusion score,[7],2
same,aggregation suppression score,[8],0.54
same,parasite load remaining,[16],50.3% (inactive)
same,viability,[16],71.4%
same,inhibition,[9],-12.6% (inactive)
same,red/green cell ratio (normalised),[10],0.93 (inactive)
same,normalised cell number,[10]; [20],1.16
same,normalised cell number,[10]; [21],1.08
same,remaining NAD,[17],10 nM (inactive)
same,luciferase signal,[13],40 AU (inactive)
N[C@H](Cc1ccccc1)C(=O)O,inhibition,[1],15.8%
same,score,[2],1.59
same,rescue above control,[3],-4.58
same,cytochrome c release ratio,[4],0.85
same,inhibition of aggregation,[5],56.8%
same,glutamate uptake change,[6],4.25%
same,inclusion score,[7],2
same,aggregation suppression score,[8],1.21
same,parasite load remaining,[16],140% (inactive)
same,viability,[16],87.2%
same,inhibition,[9],6.57% (inactive)
same,red/green cell ratio (normalised),[10],1.1 (inactive)
same,normalised cell number,[10]; [20],0.82
same,normalised cell number,[10]; [21],0.9
same,remaining NAD,[17],98 nM (active)
same,luciferase signal,[13],56 AU (inactive)
CCOC(=O)CCC(=O)O[C@H]1[C@H](O[C@@H]2[C@@H](C)[C@H](O[C@H]3C[C@@](C)(OC)[C@@H](O)[C@H](C)O3)[C@@H](C)C(=O)O[C@H](CC)[C@@](C)(O)[C@H](O)[C@@H](C)C(=O)[C@H](C)C[C@@]2(C)O)O[C@H](C)C[C@@H]1N(C)C,inhibition,[1],26.4%
same,score,[2],1.27
same,rescue above control,[3],16.6
same,cytochrome c release ratio,[4],1.72
same,inhibition of aggregation,[5],47.5%
same,glutamate uptake change,[6],-6.79%
same,inclusion score,[7],2
same,aggregation suppression score,[8],1.2
same,parasite load remaining,[16],61.8% (inactive)
same,viability,[16],170%
same,inhibition,[9],-8.96% (inactive)
same,red/green cell ratio (normalised),[10],1.11 (inactive)
same,normalised cell number,[10]; [20],1.38
same,normalised cell number,[10]; [21],1.54
same,fold change,[11]; [22],0.87 (inactive)
same,fold change,[11]; [23],1.05
same,cell count,[11]; [24],11100
same,cell count,[11]; [25],12700
same,remaining NAD,[17],10 nM (inactive)
same,luciferase signal,[13],208 AU (inactive)
Nc1c2ccccc2nc2ccccc12 (tested in a mixture with another compound),parasite load remaining,[16],2.09% (inactive) and 61.1% (inactive)
same,viability,[16],97.8% and 80.2%
same,inhibition,[9],3.89% (inactive)
same,red/green cell ratio (normalised),[10],0.94 (inactive)
same,normalised cell number,[10]; [20],1.25
same,normalised cell number,[10]; [21],1.17
same,fold change,[11]; [22],1.59 (inactive)
same,fold change,[11]; [23],1.23
same,cell count,[11]; [24],1530
same,cell count,[11]; [25],960
same,remaining NAD,[17],10 nM (inactive)
same,luciferase signal,[13],80 AU (inactive)
CC(C)Cn1c(=O)n(C)c(=O)c2[nH]cnc21,inhibition,[1],10.7%
same,score,[2],1.18
same,rescue above control,[3],-7.15
same,cytochrome c release ratio,[4],0.66
same,inhibition of aggregation,[5],80.3%
same,glutamate uptake change,[6],11.7%
same,inclusion score,[7],2
same,aggregation suppression score,[8],1.34
same,period change,[19],0.065 h (inactive)
same,parasite load remaining,[16],31.6% (inactive)
same,viability,[16],71.5%
same,inhibition,[9],-0.657% (inactive) and 4.73% (inactive)
same,red/green cell ratio (normalised),[10],0.79 (inactive) and 0.82 (inactive)
same,normalised cell number,[10]; [20],1.26 and 1.32
same,normalised cell number,[10]; [21],1 and 1.09
same,outcome,[12],inactive
same,z-score,[18]; [26],-0.413 (inactive) and 0.263 (inactive)
same,z-score,[18]; [27],0.307 and 0.838
same,luciferase signal,[13],504 AU (active)
same,z-score,[14],0.71 (inactive) and -0.29 (inactive) and 0.67 (inactive)
